Measurements: PubChem BioAssay AID1159580 (chemical genetic matrix, 2015)
Where “and” joins values, the source holds several entries; their conditions need not be identical. Equal values may be shown once. About 2,000 (36%) of roughly 5,500 compounds were called active. Roughly 18% stayed inconclusive and do not appear here. Cut-off read from the data, not from the text of the source: active = normalized growth mostly below about 0.91 (no sharp cut-off); inconclusive = no clear call, values can overlap the other calls; inactive = mostly above about 0.92. The list shows a part of the results.

Assay: chemical genetic growth profiling, strain panel (AID 1159580);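 note: tested at 20 µM; growth read once vehicle control cultures reached saturation at 30 °C; 1 = growth at the plate median or of vehicle wells; lower values mean less growth of the strain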
Conditions: S. cerevisiae deletion strains, growth OD

Measured: normalized growth

CC/C(=C(\c1ccccc1)c1ccc(OCCN(C)C)cc1)c1ccccc1
0.0499 (active) and 0.883 (inactive): locus YHR030C, strain SLT2, stronger effect = lower value
inactive: locus YAL040C, strain CLN3, stronger effect = lower value 1.04 | locus YER002W, strain NOP16, stronger effect = lower value 1.02 | locus YHR079C, strain IRE1, stronger effect = lower value 0.883 | locus YJR066W, strain TOR1, stronger effect = lower value 0.888
0.0507 (active) and 0.883 (inactive): locus YJL095W, strain BCK1, stronger effect = lower value
active: locus YAL013W, strain DEP1, stronger effect = lower value 0.0667 | locus YAL021C, strain ccr4, stronger effect = lower value 0.0669 | locus YAL026C, strain drs2, stronger effect = lower value 0.0635 | locus YAL030W, strain snc1, stronger effect = lower value 0.0686 | locus YBL061C, strain skt5, stronger effect = lower value 0.072 | locus YBR009C, strain hhf1, stronger effect = lower value 0.0625 | locus YBR021W, strain FUR4, stronger effect = lower value 0.0845 | locus YBR023C, strain chs3, stronger effect = lower value 0.0749 | locus YBR171W, strain sec66, stronger effect = lower value 0.383 | locus YBR229C, strain ROT2, stronger effect = lower value 0.0463 | locus YBR231C, strain swc5, stronger effect = lower value 0.0729 | locus YBR279W, strain paf1, stronger effect = lower value 0.122 | locus YCL011C, strain gbp2, stronger effect = lower value 0.0716 | locus YCL016C, strain dcc1, stronger effect = lower value 0.122 | locus YCL029C, strain bik1, stronger effect = lower value 0.0615 | locus YCL061C, strain MRC1 (second series), stronger effect = lower value 0.311 | locus YCL069W, strain vba3, stronger effect = lower value 0.0995 | locus YCR088W, strain abp1, stronger effect = lower value 0.0758 | locus YDL005C, strain med2, stronger effect = lower value 0.382 | locus YDL035C, strain GPR1, stronger effect = lower value 0.0496 | locus YDL040C, strain nat1, stronger effect = lower value 0.312 | locus YDL074C, strain BRE1, stronger effect = lower value 0.0746 | locus YDL101C, strain DUN1, stronger effect = lower value 0.0532 | locus YDL134C, strain PPH21, stronger effect = lower value 0.0467 | locus YDL185W, strain tfp1, stronger effect = lower value 0.606 | locus YDL192W, strain arf1, stronger effect = lower value 0.062 | locus YDR001C, strain nth1, stronger effect = lower value 0.0956 | locus YDR069C, strain doa4, stronger effect = lower value 0.068 | locus YDR101C, strain arx1, stronger effect = lower value 0.0613 | locus YDR137W, strain rgp1, stronger effect = lower value 0.461 | locus YDR150W, strain NUM1, stronger effect = lower value 0.0558 and 0.416 | locus YDR159W, strain sac3, stronger effect = lower value 0.0992 | locus YDR162C, strain NBP2, stronger effect = lower value 0.046 | locus YDR195W, strain ref2 0.166 | locus YDR297W, strain sur2, stronger effect = lower value 0.0894 | locus YDR318W, strain mcm21, stronger effect = lower value 0.0655 | locus YDR334W, strain swr1, stronger effect = lower value 0.0759 | locus YDR335W, strain msn5, stronger effect = lower value 0.103 | locus YDR363W, strain ESC2, stronger effect = lower value 0.174 | locus YDR388W, stronger effect = lower value 0.0557 | locus YDR392W, strain spt3, stronger effect = lower value 0.0847 | locus YDR502C, strain sam2, stronger effect = lower value 0.0692 | locus YEL003W, strain gim4, stronger effect = lower value 0.127 | locus YEL037C, strain rad23, stronger effect = lower value 0.093 | locus YEL061C, strain CIN8 (second series), stronger effect = lower value 0.243 | locus YEL061C, strain CIN8, stronger effect = lower value 0.0479 | locus YER015W, strain faa2, stronger effect = lower value 0.117 | locus YER016W, strain bim1, stronger effect = lower value 0.164 | locus YER110C, stronger effect = lower value 0.072 | locus YER111C, strain swi4, stronger effect = lower value 0.372 | locus YER155C, strain BEM2 (second series), stronger effect = lower value 0.668 | locus YER155C, strain BEM2, stronger effect = lower value 0.0653 | locus YER167W, strain BCK2, stronger effect = lower value 0.05 | locus YFR010W, strain ubp6, stronger effect = lower value 0.0799 | locus YGL078C, strain dbp3, stronger effect = lower value 0.901 | locus YGL086W, strain mad1, stronger effect = lower value 0.0577 | locus YGL167C, strain pmr1, stronger effect = lower value 0.196 | locus YGL173C, strain kem1, stronger effect = lower value 0.168 | locus YGL227W, strain vid30, stronger effect = lower value 0.143 | locus YGL240W, strain doc1, stronger effect = lower value 0.436 | locus YGL248W, strain PDE1, stronger effect = lower value 0.0453 | locus YGL253W, strain hxk2, stronger effect = lower value 0.0687 | locus YGR078C, strain PAC10, stronger effect = lower value 0.0556 and 0.48 | locus YGR135W, strain pre9, stronger effect = lower value 0.0678 | locus YGR229C, strain SMI1, stronger effect = lower value 0.061 and 0.0615 | locus YGR252W, strain gcn5, stronger effect = lower value 0.155 | locus YHR013C, strain ard1, stronger effect = lower value 0.174 | locus YHR027C, strain rpn1, stronger effect = lower value 0.102 | locus YHR079C, strain IRE1 (second series), stronger effect = lower value 0.0574 | locus YHR094C, strain hxt1, stronger effect = lower value 0.059 | locus YHR129C, strain ARP1, stronger effect = lower value 0.0531 | locus YHR142W, strain chs7, stronger effect = lower value 0.0883 | locus YHR200W, strain rpn10, stronger effect = lower value 0.0609 | locus YIL066C, strain RNR3, stronger effect = lower value 0.0471 | locus YIL073C, strain SPO22, stronger effect = lower value 0.158 | locus YIL125W, strain kgd1, stronger effect = lower value 0.91 | locus YIR030C, strain dcg1, stronger effect = lower value 0.0575 | locus YJL092W, strain hpr5, stronger effect = lower value 0.0913 | locus YJL095W, strain BCK1 (second series), stronger effect = lower value 0.0594 | locus YJL115W, strain asf1, stronger effect = lower value 0.155 | locus YJL129C, strain trk1, stronger effect = lower value 0.159 | locus YJL134W, strain LCB3, stronger effect = lower value 0.0479 | locus YJL154C, strain vps35, stronger effect = lower value 0.078 | locus YJL164C, strain tpk1, stronger effect = lower value 0.0754 | locus YJL166W, strain qcr8, stronger effect = lower value 0.0964 | locus YJL168C, strain set2, stronger effect = lower value 0.057 | locus YJL187C, strain SWE1 (second series), stronger effect = lower value 0.046 | locus YJR043C, strain POL32, stronger effect = lower value 0.0587 | locus YJR075W, strain HOC1, stronger effect = lower value 0.0611 and 0.54
